Shn3 3UTR inh: inhibitors of Schnurri-3 3'UTR reporter in osteoblasts; Clone20 osteoblast Shn3 3'UTR firefly luciferase, 24 h; inhibition, % at 12.5 µM; actives 0.52% (n = 360,000); AID 588674;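 active = mean inhibition of at least 75% with every replicate also reaching 75%; inconclusive = mean inhibition at least 75% but some replicate below; inactive = mean inhibition below 75%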;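 also: 0% = median of neutral control wells and 100% = pilot-screen positive control compound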
ABHD5-PLIN5 inh: inhibitors of human ABHD5-perilipin-5 interaction; Split G. princeps luciferase complementation, luminescence, 4 h; inhibition, % at 4 µM; actives 0.78% (n = 360,000); AID 602281;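 active = inhibition above the mean inhibition across every tested compound plus 3 SD, cut at about 22% in these data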;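 also: 0% = DMSO only wells and the 100% control is not disclosed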
Target sequence (Q00G26 whole entry, looked up): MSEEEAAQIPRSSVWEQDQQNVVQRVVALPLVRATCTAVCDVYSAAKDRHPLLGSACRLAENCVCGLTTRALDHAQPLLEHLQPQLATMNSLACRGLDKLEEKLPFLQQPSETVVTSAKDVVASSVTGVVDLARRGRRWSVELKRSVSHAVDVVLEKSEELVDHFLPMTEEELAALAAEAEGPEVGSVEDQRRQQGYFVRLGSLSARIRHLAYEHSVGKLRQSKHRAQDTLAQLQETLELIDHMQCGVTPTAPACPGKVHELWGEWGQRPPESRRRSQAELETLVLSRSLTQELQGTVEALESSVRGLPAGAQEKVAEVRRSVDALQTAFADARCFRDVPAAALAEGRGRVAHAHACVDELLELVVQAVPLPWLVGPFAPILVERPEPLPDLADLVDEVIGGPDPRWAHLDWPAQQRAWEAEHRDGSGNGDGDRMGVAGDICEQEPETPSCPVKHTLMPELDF
Target sequence (Q8WTS1 whole entry, looked up): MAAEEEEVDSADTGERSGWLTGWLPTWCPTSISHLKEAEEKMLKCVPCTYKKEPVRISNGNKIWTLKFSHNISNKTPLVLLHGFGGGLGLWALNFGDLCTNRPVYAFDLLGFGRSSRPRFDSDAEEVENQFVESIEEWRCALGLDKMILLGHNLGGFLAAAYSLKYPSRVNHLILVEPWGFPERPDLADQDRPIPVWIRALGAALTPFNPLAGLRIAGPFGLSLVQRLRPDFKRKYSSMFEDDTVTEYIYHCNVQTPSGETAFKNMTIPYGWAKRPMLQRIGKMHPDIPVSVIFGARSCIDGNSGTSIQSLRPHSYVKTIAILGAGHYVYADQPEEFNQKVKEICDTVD
MITF TRPM1 inh: inhibitors of MITF-driven TRPM1 promoter in melanoma cells | SK-MEL-5 TRPM1 promoter luciferase, 24 h | inhibition, % at 12.5 µM | actives 0.83% (n = 330,000);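 active = mean inhibition across replicates of 60% or more, whatever share of single replicates reaches that level; inconclusive = some that reach 60%, reason not given; inactive = mean inhibition across replicates below 60%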
PAX8 inh HTS: inhibitors of PAX8 transcriptional activity in RMG-I cells; RMG-I TPO-luciferase reporter, SteadyGlo, 24 h; inhibition, % at 12.6 µM; actives 1.2% (n = 360,000); AID 652154;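 active = mean replicate inhibition at least 60% with every replicate also reaching 60%; inconclusive = only one of the two criteria is met; inactive = mean below 60% and not all replicates reaching 60%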;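 also: luciferase light reporting Pax8 driven TPO promoter activity; plate controls were median of neutral control wells for no effect and mitoxantrone controls for full effect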
EWS-Fli inh: blocks EWS/Fli oncoprotein-driven transcription | A673 NR0B1-luciferase reporter, viability-normalised | inhibition, % at 12.6 µM | actives 0.67% (n = 350,000) | AID 651661;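 active = mean inhibition of at least 50% after viability correction, with every replicate also passing that limit; inconclusive = mean reaches 50% but only one of two replicates passes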;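 also: firefly luciferase signal divided by Alamar Blue viability fluorescence both relative to DMSO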
Peg3 prom inh: inhibitors of Peg3 promoter. HeLa PEG-Prom luciferase reporter, luminescence, overnight. inhibition, % at 20 µM. actives 1.7% (n = 360,000). AID 588405;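 active = inhibition of at least 50% at 20 µM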
Starred values were filed as active, the others as inactive; ? = inconclusive; / = no result given; ! = repeats disagree. Compounds with a hit are over-represented: about 3% of the library has one in this group of screens.

SMILES | Shn3 3UTR inh | ABHD5-PLIN5 inh | MITF TRPM1 inh | PAX8 inh HTS | EWS-Fli inh | Peg3 prom inh
CN(C)C(=O)C[C@@H]1C[C@H]2c3cc(NC(=O)Nc4ccccc4F)ccc3O[C@H]2[C@H](CO)O1 | / | / | / | 1.9 | -46.5 | /
c1ccc([C@H]2CNCCN2CCc2cccc3ccccc23)cc1 | 5.4 | 13.2 | 3.0 | 0.6 | 13.9 | 86.2*
CN1c2ccc(C#Cc3cccnc3)cc2[C@@H]2[C@@H](CCN2S(=O)(=O)c2ccccc2F)[C@@H]1CO | / | / | / | -22.8 | 2.1 | /
COc1ccc(C(=O)Oc2ccc3ccc(=O)oc3c2)cc1 | -2.8 | -3.8 | -14.9 | -17.2 | -10.4 | 1.0
Cc1nn(-c2ccccc2)c2nc(N)c(C#N)c(-c3ccc(F)cc3)c12 | 10.9 | -6.5 | 20.6 | 13.1 | / | 90.8*
C=C(C)COc1ccc2c(c1)CCC1C2CCC2(C)C(=O)C(=NO)CC12 (stereo not given) | 41.2 | 3.5 | 4.3 | 7.5 | -1.8 | 70.6*
CN(C)C(=O)c1cccc(-c2ccc3c(c2)[C@H]2[C@H](CCN2C(=O)c2ccc(F)cc2)[C@@H](CO)N3C)c1 | / | / | / | -0.7 | 6.0 | /
O=C(CCl)N1CCN2C(=O)c3ccccc3C12c1ccc(Cl)cc1 (stereo not given) | -11.3 | 16.0 | 55.5 | -0.6 | 29.6 | 87.5*
Cc1ccc(NC(=O)c2nc[nH]c2C(=O)NCCCCCNC(=O)OC(C)(C)C)cc1 | 25.3 | -1.5 | 17.9 | -4.1 | 14.3 | 29.4
FC(F)(F)c1nnc2c(Sc3ccc(Cl)cc3)nc3ccccc3n12 | 7.9 | 1.4 | 78.5* | 88.4* | / | 67.3*
CC1CCN(S(=O)(=O)c2ccc3c(c2)C(=NO)c2cc(S(=O)(=O)N4CCC(C)CC4)ccc2-3)CC1 | 95.0* | -1.4 | 100.1* | / | / | 99.8*
O=C(NCCNC(=O)Oc1cccc2ccccc12)Oc1cccc2ccccc12 | 90.5* | 3.7 | 18.9 | -4.7 | -6.2 | -94.8
COCC(=O)Nc1ccc2c(c1)C(=O)N(C)[C@@H]1CC[C@H](CC(=O)NCC(F)(F)F)O[C@H]1CO2 | / | / | / | 2.9 | -7.1 | /
COc1ccccc1NC(=S)N(Cc1ccc(C)cc1)Cc1ccccn1 | -9.0 | 0.5 | -3.1 | 7.6 | 4.1 | 25.2
O=C(Nc1ccc2c(c1)[C@@H]1C[C@H](CC(=O)N3CCc4ccccc4C3)O[C@H](CO)[C@@H]1O2)Nc1ccccc1F | / | / | / | 25.3 | -1.5 | /
CS(=O)(=O)c1nc(-c2ccccc2)cc(-c2ccccc2)c1C#N | 30.2 | 6.8 | 41.4 | / | / | 101.2*
O=C(CNc1ccc(F)cc1)N/N=C/c1c(O)ccc2ccccc12 | 91.5* | -1.4 | 34.1 | 27.2 | 14.3 | 51.2*
COc1ccc(-c2nc3c(c(SCC(=O)Nc4cccc(O)c4)n2)Cc2c(CO)cnc(C)c2O3)cc1 | 9.8 | 32.8* | 6.5 | 88.2* | / | 19.4
COc1cc2c(c(OC)c1OC)-c1ccc(OC)c(=O)cc1C(NC(C)=O)CC2 (stereo not given) | -37.2 | -3.0 | 66.5* | 96.4* | 63.5* | -13.6
COc1ccc(OCC(=O)Nc2ccc3c(c2)nc(CCN2CCN(c4ccccn4)CC2)n3C)cc1 | 4.6 | 3.6 | / | 17.0 | 1.5 | 6.4
C[C@H]1CCCCO[C@H](CN(C)Cc2ccccc2)[C@@H](C)CN([C@@H](C)CO)C(=O)c2cc(NS(=O)(=O)c3ccc(Cl)cc3)ccc2O1 | / | / | / | 39.6 | 5.5 | /
O=S(=O)(Nc1cc(Sc2ncn[nH]2)c(O)c2ccccc12)c1ccccc1 | 93.4* | -4.4 | 40.5 | 110.6* | 38.2 | -4.8
CCN1CCN(c2ncnc3c2c(-c2ccccc2)cn3-c2ccc(F)cc2)CC1 | -13.5 | 5.2 | -1.5 | 2.3 | -6.0 | 17.8
COc1cccc2c1C(=O)c1c(O)c3c(c(O)c1C2=O)C[C@@](O)(C(C)=O)C[C@@H]3O[C@H]1C[C@H](N)[C@H](O)[C@H](C)O1 | 96.0* | 10.5 | 96.5* | 114.1* | 70.1* | 88.9*
CCc1cccc2sc(N3CCN(C(=O)c4ccc([N+](=O)[O-])o4)CC3)nc12 | 75.5 | -5.0 | 77.1* | / | / | 1.7
SMILES | Shn3 3UTR inh | ABHD5-PLIN5 inh | MITF TRPM1 inh | PAX8 inh HTS | EWS-Fli inh | Peg3 prom inh
CC(C)c1cn(CC[C@H]2CC[C@@H](NS(=O)(=O)c3ccc(Cl)cc3)[C@H](CO)O2)nn1 | / | / | / | 3.4 | 2.8 | /
COc1cc(C(=O)NCCOc2cc(C)cc(C)c2)cc(OC)c1OC | 7.2 | 3.5 | 11.5 | 14.1 | 53.0* | 22.4
C[C@H](CO)N1C[C@H](C)[C@@H](CN(C)CC2CCCCC2)Oc2c(NC(=O)Nc3ccc(C(F)(F)F)cc3)cccc2C1=O | / | / | / | / | 2.4 | /
COc1ccc(N2CCc3c(C)nc4c(OC)cc(OC)cc4c32)cc1 | 33.1 | 8.9 | -7.8 | 46.9 | 8.8 | 73.6*
C[C@@H]1CCCCO[C@H](CN(C)Cc2ccc(Cl)c(Cl)c2)[C@H](C)CN([C@@H](C)CO)C(=O)c2cc(NC(=O)c3ccccc3)ccc2O1 | / | / | / | 21.6 | -4.5 | /
Cc1ccccc1OCCNc1cc(N2CC(C)NC(C)C2)ccc1[N+](=O)[O-] (stereo not given) | -4.0 | 21.9 | -6.0 | 2.1 | 24.7 | 80.5*
C[C@@H]1CN([C@H](C)CO)C(=O)c2cccc(NC(=O)Nc3cccc4ccccc34)c2O[C@H]1CN(C)S(=O)(=O)c1cn(C)cn1 | / | / | / | / | -4.0 | /
Cc1sc2nc(SCC(=O)NCc3ccco3)n(C)c(=O)c2c1C | 23.4 | 5.0 | -0.9 | / | / | 9.2
Cn1c(Cn2cnc([N+](=O)[O-])n2)nnc1SCC(=O)Nc1ccccc1 | -5.4 | -0.1 | -14.9 | 81.4* | -2.7 | -3.2
COc1ccc(C(C(=O)NC2CCCCC2)N(C(=O)CCl)c2cccc(Cl)c2)cc1 (stereo not given) | 92.0* | 13.6 | 88.0* | 115.3* | 53.4* | 102.1*
COc1ccc(S(=O)(=O)Nc2ccc(O)c3ccccc23)cc1 | 16.0 | 2.2 | 68.7* | / | / | 30.9
Cc1ccc(S(=O)(=O)N[C@H]2CC[C@H](CCn3cc(-c4ccccc4F)nn3)O[C@@H]2CO)cc1 | / | / | / | 36.3 | 5.8 | /
C[C@@H]1CN([C@H](C)CO)C(=O)c2c(c3ccccc3n2C)-c2ccccc2CO[C@@H]1CN(C)Cc1ccc(-c2ccccc2)cc1 | / | / | / | 18.0 | -3.0 | /
c1ccc(CNCCCn2cnc3c(OCc4ccccc4)ncnc32)cc1 | -26.2 | -3.8 | -8.6 | -11.8 | -6.7 | -22.1
COc1ccccc1NS(=O)(=O)c1cc(NC(=O)c2ccc(Cl)nc2)ccc1Cl | 87.2* | -0.7 | 64.1* | 44.2 | / | 50.2*
COc1cc(-c2nc3ccccc3s2)ccc1O | -64.5 | -0.3 | -12.6 | / | / | -179.5
O=C(CCN1C(=O)/C(=C\c2ccccc2F)SC1=S)N1CCCCC1 | 29.9 | -7.0 | -21.1 | -8.0 | 4.4 | 104.4*
C[C@H](CO)N1C[C@H](C)[C@@H](CN(C)S(=O)(=O)c2cccs2)OCCCC[C@H](C)Oc2ccc(NS(=O)(=O)c3ccc(Cl)cc3)cc2C1=O | / | / | / | 99.6* | 4.6 | /

Source: PubChem BioAssay
